ChEMBL document CHEMBL4513216, “Probing the Open Global Health Chemical Diversity Library for Multistage-Active Starting Points for Next-Generation Antimalarials” (ACS Infect Dis, 2020)
The whole screen tested about 68,000 compounds, of which about 2,700 (4%) showed an effect of 50% or more. Shown is part of a subset that was picked to be rich in strong results.

Test system: Plasmodium berghei
Assay: Screen against P. berghei liver stage (PbLuc), transformed with Luciferase, at 2uM
Assay type: functional, HepG2
Settings: tested at 2 uM

In order of falling INHIBITION:
1. Cc1csc(N2CCC(NCC3(O)CCc4ccccc43)CC2)n1 (stereo not drawn)  72.05%
2. Cc1nc2c(C)cccc2cc1C(=O)N1CCC2(CC1)NCCNC2=O  71.07%
3. O=C(c1nc(Cc2c[nH]c3ccccc23)no1)N1CCCC1  70.87%
4. CCN(CC)Cc1cc(C(=O)N2CCC3(CC2)NCCNC3=O)c(C)o1  64.71%
5. CS(=O)(=O)NC(=O)c1cnc2c(cnn2C2CCCC2)c1  64.35%
6. CCC1=NC(SCC(=O)c2ccccc2)c2cc(CC)sc2N1 (stereo not drawn)  63.79%
7. COCCNC(=O)NCCCOC1CCCc2ccccc21 (stereo not drawn)  58.9%
8. COc1ccccc1CN(Cc1cccnc1)Cc1c[nH]c(C)n1  55.29%
9. NC(=O)c1nc(COc2ccc3c(c2)OCO3)no1  54.49%
10. O=C(Cc1c[nH]c2ccccc12)N1CCN(C(=O)c2ccoc2)CC1  54.49%
11. O=C(CN1C(=O)CCC1=O)N1CCC(S(=O)(=O)Cc2ccco2)CC1  53.81%
12. c1csc(CN2C[C@@H](n3cccn3)[C@H]3OCCC[C@H]32)c1  51.85%
13. CN(C)CCN1CC(C(=O)N2CCC(c3cc(=O)[nH]cn3)CC2)CC1=O (stereo not drawn)  47.64%
14. O=C(CN1C(=O)CCC1=O)N1CCC(CSCc2ccco2)CC1  44.23%
15. O=C(NC1CCC(O)CC1)c1cnc2c(cnn2C2CCCC2)c1 (stereo not drawn)  38.49%
16. Cc1cc(C(F)(F)F)n2nc(C3CCCN3C3CCSCC3)cc2n1 (stereo not drawn)  36%
17. Cn1cnc(S(=O)(=O)N2CC3(CCN(CC4CC4)C3)C2)c1  35.84%
18. CCN(CC)Cc1cc(C(=O)N2CCCC(O)(CO)C2)c(C)o1 (stereo not drawn)  35.42%
19. CCC(C)NC(=O)CN1CCC2(CC1)OCCO2 (stereo not drawn)  34.18%
20. CCC1=NC(SCC(=O)c2ccc(C)cc2)c2cc(CC)sc2N1 (stereo not drawn)  33.58%
21. COc1ccccc1CN(Cc1cccnc1)Cc1nccs1  32.97%
22. c1cnnc(N2CCCC(NCc3ccc(-n4cncn4)cc3)C2)c1 (stereo not drawn)  32.79%
23. CC(C)(C)C(=O)NCCCn1cncn1  32.55%
24. OC1(CNC2CCN(c3ccccn3)CC2)CCc2ccccc21 (stereo not drawn)  29.13%
25. Cc1cc(NC(=O)CN2CCCC2c2c(C)nn(C)c2C)on1 (stereo not drawn)  26.76%
26. Cn1ccc(C(=O)NCCOc2ccc3c(c2)OCO3)cc1=O  25.78%
27. CNc1cccc(C2CCCN(C(=O)c3ccn(C)n3)C2)n1 (stereo not drawn)  15.64%
28. c1cnn([C@@H]2CN(Cc3nccs3)[C@@H]3CCCO[C@@H]32)c1  13.61%
29. COCCOCC(=O)NCCCOC1CCCc2ccccc21 (stereo not drawn)  12.22%
30. CCc1oc(C(=O)NC(C)Cc2cnccn2)cc1CN1CCCC1 (stereo not drawn)  12.11%
31. O=C(CN1C(=O)CCC1=O)N1CCOCC1  9.1%
32. O=C(N[C@@H]1CN(Cc2cccs2)[C@@H]2CCCO[C@@H]21)C1CC1  8.91%
33. Cc1ccc(CN2C[C@@H]3COC[C@H](NS(C)(=O)=O)[C@@H]3C2)s1  8.88%
34. Cc1nnc(CSCc2ccc(OCC(F)(F)F)nc2)o1  8.78%
35. COC(=O)c1ccn(COc2ccccc2Cl)n1  8.41%
36. Cc1nnc(C2CCN(C(=O)c3ccsc3)CC2)s1  7.68%
37. O=C(CCN1CCCC1c1cccs1)N1CCc2sccc2C1 (stereo not drawn)  7.54%
38. CCCOCCN1CCC2(CC1)CC(=O)N(Cc1cc(F)cc(F)c1)C2  7.13%
39. COc1cnc(N2CCCC(c3ncc[nH]3)C2)nc1 (stereo not drawn)  6.39%
40. CC(Cc1ccco1)NC(=O)Nc1ccc(N2CCCC2)nc1 (stereo not drawn)  5.91%
41. CC1(C)O[C@@](C)([C@H]2CC3(CCN(c4cnccn4)CC3)CO2)CC[C@@H]1O  4.19%
42. Cc1nc(CN(Cc2cccnc2)Cc2ccsc2)c[nH]1  2.76%
43. O=C(c1nc(COc2ccc3c(c2)OCO3)no1)N1CCCC1  2.41%
44. O=C(c1cccc(C2CCNC2)c1)N1CCC(c2ccncc2)CC1 (stereo not drawn)  -0.41%
45. O=C(Cc1c[nH]c2ccccc12)N1CCC(Nc2ccccc2)CC1  -0.6%
46. CCc1nn(C)c(CC)c1CNC(=O)Nc1cccc2c1CCN2C  -1.56%
47. O=C(c1nc(Cc2c[nH]c3ccccc23)no1)N1CCCCC1  -7.02%
48. O=C(Nc1cccc(C2SCCS2)c1)C1CCCN1c1nccs1 (stereo not drawn)  -7.88%
49. O=C(O)c1cnc2c(cnn2C2CCCC2)c1  -9.71%
50. Cc1nc2c(C)cccc2cc1C(=O)N1CCC2(CCNCC2)CC1  -10.67%
51. CCN(CC)Cc1cc(C(=O)N2CCC3(CCN(C)CC3)C2)c(C)o1  -14.17%
52. CNC(=O)c1nc(COc2ccc3c(c2)OCO3)no1  -15.12%
53. COCCC(=O)NCCCOC1CCCc2ccccc21 (stereo not drawn)  -15.49%
54. OC1(CN2CCC(Oc3cccc(C(F)(F)F)c3)CC2)CCNC1 (stereo not drawn)  -16.56%
55. Cc1noc(C)c1C(=O)N1CC[C@H]2C[C@@H](c3nccs3)O[C@@H]2C1  -17.88%
56. COc1ccc(C(=O)N2CCOc3ccncc32)cc1  -21.39%
57. O=C(Cc1ccccc1F)N1CCN(C(=O)c2ccoc2)CC1  -24.79%
58. Cc1cccc(OCCNC(=O)C(C)S(=O)(=O)c2ccccn2)c1 (stereo not drawn)  -27.59%
59. O=C(NCc1cccnc1N1CCCCC1)c1cccs1  -27.83%
60. Cc1nc2c(C)cccc2cc1C(=O)N1CCC2(CCN(C)CC2)C1  -30.77%
61. CC(C)NC(=O)CCNC(=O)CCc1cc(Cl)cs1  -31.42%
62. O=C(c1nc(Cc2c[nH]c3ccccc23)no1)N1CCOCC1  -33.88%
63. COCCN1C(=O)C[C@H]2[C@H]1CCN2Cc1ccccc1  -34.48%
64. Cc1cc(C)c(C(=O)N2CCOC(CCN(C)C)C2)o1 (stereo not drawn)  -36.52%
65. Cc1cccc(-c2ccc3nc(C4CCN(CC5CC5)CC4)nn3c2)c1  -48.77%
66. OC1(CNC2CCN(Cc3ccncc3)CC2)CCc2ccccc21 (stereo not drawn)  -49.57%
67. CCO[C@@H]1C[C@H]2CN(S(=O)(=O)c3cccs3)CCN2C1  -49.68%
68. CCC1=NC(SCC(=O)c2ccc(Cl)cc2)c2cc(CC)sc2N1 (stereo not drawn)  -77.67%
